Shown are actives, neighbours in structure and some others; about 1.9% of the full set was active somewhere.
dFosB activator: activators of delta FosB homodimer, primary screen, biochemical, fluorescence polarization, TAMRA-CDK5 oligo, single point | AID 493131, 2011 | Protein FosB (Mus musculus), P13346 | actives 0.99% (n = 340,000) | activation, % at 25 µM | purified delta FosB; percent of positive-control signal above neutral wells;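 active means mean activation above about 17%, with every replicate also reaching it, limit read from the data, passing the limit was not always enough; inconclusive means only one of the two conditions met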
Vif inh: HIV Vif self-association inhibitors, primary screen, imaging, HEK293T, single point. AID 602346, 2012. HEK293T cells, Vif self-association by quenched fluorescence, 24 h. inhibition, % at 7.49 µM. actives 0.35% (n = 340,000); in the data active means inhibition above about 50%, passing the limit was not always enough; inconclusive means no clear call, values can overlap the other calls; inactive means below about 31%
Bfl-1 A1 inh: caspase 3/7 activation in MEF A1-2A-BIM cells, primary screen, A1 inhibitor project, cell-based, luminescence, HTS | AID 2462, 2010 | actives 0.066% (n = 330,000) | Caspase-Glo 3/7 luminescence, 3 h; percent of clofoctol response, vehicle zero | caspase activation, % (no concentration beside the values);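 active means over half of replicate activation scores above 10%, or exactly half above 10 with the replicate mean above 10; inconclusive means replicate mean below 10 yet half the replicates above 10; inactive means over half of replicates below 10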
Neddylation inh: inhibitors of cullin neddylation, primary screen, biochemical, TR-FRET, uHTS, NAE and Ubc12; inhibition, % at 25 µM; actives 0.58% (n = 360,000); in the data active means inhibition above about 36%
Target sequence (P61081 whole entry, looked up): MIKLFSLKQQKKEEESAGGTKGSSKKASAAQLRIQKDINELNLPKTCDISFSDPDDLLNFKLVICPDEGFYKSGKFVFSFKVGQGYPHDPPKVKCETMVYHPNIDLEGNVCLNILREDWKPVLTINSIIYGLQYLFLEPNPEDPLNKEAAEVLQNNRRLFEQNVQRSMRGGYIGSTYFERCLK
Target sequence (Q13564 whole entry, looked up): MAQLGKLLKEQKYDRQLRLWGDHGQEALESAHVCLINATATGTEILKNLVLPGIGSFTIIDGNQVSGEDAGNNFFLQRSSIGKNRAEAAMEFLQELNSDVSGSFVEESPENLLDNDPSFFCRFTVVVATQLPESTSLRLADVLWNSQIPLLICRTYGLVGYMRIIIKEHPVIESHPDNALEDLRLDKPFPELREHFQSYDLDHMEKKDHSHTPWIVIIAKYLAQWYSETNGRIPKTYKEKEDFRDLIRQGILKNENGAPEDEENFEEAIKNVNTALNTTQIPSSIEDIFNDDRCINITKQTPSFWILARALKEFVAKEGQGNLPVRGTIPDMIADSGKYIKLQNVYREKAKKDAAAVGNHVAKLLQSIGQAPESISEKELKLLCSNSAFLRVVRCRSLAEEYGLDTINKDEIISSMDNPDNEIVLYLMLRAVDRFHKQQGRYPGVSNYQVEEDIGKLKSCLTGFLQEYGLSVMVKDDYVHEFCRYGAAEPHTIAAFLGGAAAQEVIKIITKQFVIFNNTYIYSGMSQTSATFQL
GSIS activator: GLuc luminescence reporter in INS-1E cells, primary screen for activators of glucose-dependent secretion of insulin; INS-1E GLuc reporter insulin secretion, 2-3 h; activation, % at 16.6 µM; actives 0.61% (n = 370,000);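 active means lowest replicate activation of at least 40%, so every replicate reaches that level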;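 further: 0% = median of neutral control wells and 100% = median of IBMX positive control wells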
An asterisk follows results filed as active; ? = inconclusive; . = not tested or not shown.

SMILES	dFosB activator	Vif inh	Bfl-1 A1 inh	Neddylation inh	GSIS activator
COCCNC(=O)/C(C#N)=C/c1cn(CC(=O)NCc2ccco2)c2ccccc12	1.3	22.0	0.7	-11.3	-17.0
COc1ccccc1NC(=O)CSc1n[nH]c(Cc2ccccc2)n1	6.1	3.4	0.0	2.1	43.4*
CC(C)(C)c1nc2ccccc2c2nnc(SCC(=O)Nc3nccs3)n12	-13.3	6.1	0.6	11.6	77.0*
N#Cc1ccc(C23CC4(C2)[C@H](CN(CC2CCCCC2)[C@@H]4c2ccccc2)C3c2ccccc2)cc1 (stereo partly specified)	0.3	-4.0	0.0	-17.3	4.4
CN(C)C(=O)c1ccc(-c2ccc(C3[C@@H]4CN(C(=O)CN5CCOCC5)C[C@H]3N4)cc2)cc1 (stereo partly specified)	.	.	.	.	28.1
COc1cc2ccc(=O)oc2c(CC=C(C)C)c1OC	-9.4	-1.7	0.1	8.7	.
CNC(=O)c1c(NC(=O)c2ccco2)sc2c1CCCC2	-9.6	-6.0	0.1	45.4*	1.4
C[C@H](CO)N1C[C@H](C)[C@@H](CN(C)S(=O)(=O)c2cn(C)cn2)OCCCC[C@H](C)Oc2ccc(NC(=O)Nc3ccc(C(F)(F)F)cc3)cc2C1=O	.	.	.	.	-0.8
CC(C)NC(=O)N1[C@H](CO)[C@@H](c2ccccc2)C12CN(C(=O)CN(C)C)C2	.	.	.	.	31.8
CCOC(=O)C1=C(C)NC(C)=C(C(=O)OCC)C1c1ccc(OC)cc1	-3.9	0.6	0.3	.	.
Cc1ccc(/C=C2\SC(=S)N(CCCC(=O)NNC(=O)c3ccccc3O)C2=O)cc1	8.5	-3.0	-0.3	2.3	4.6
Cc1noc(C)c1S(=O)(=O)Nc1ccc2c(c1)C(=O)N([C@H](C)CO)C[C@H](C)[C@H](CN(C)C(=O)NC(C)C)OCCCC[C@H](C)O2	.	.	.	.	11.3
C/C=C/c1ccc([C@H]2[C@H](CO)N(C(C)=O)[C@H]2CN(C)C(=O)c2ccccn2)cc1	.	.	.	.	7.6
COCCN(C(=O)Cc1cccs1)C(C(=O)NCc1ccc(OC)cc1)c1ccc(C)cc1 (stereo unspecified)	-8.0	111.6*	-0.2	-1.2	.
CCOC(=O)CNC(=O)c1sc(NC(=O)c2cccc(F)c2)nc1C	-4.9	13.5	-2.1	13.0	.
COc1ccc(C(=O)NNC(=O)CSc2nnc(COc3ccccc3OC)n2C)cc1	-0.9	0.9	-0.4	7.9	40.9*
CN1C(=O)c2cc(NC(=O)C3CC3)ccc2OC[C@@H]2O[C@H](CC(=O)NCCc3ccncc3)CC[C@H]21	.	.	.	.	1.3
O=C(/C=C/c1ccco1)N1CCN(c2ncccn2)CC1	6.1	1.3	-0.6	-2.8	-8.1
O=C(NC(=S)Nc1cccc(NC(=S)NC(=O)c2ccco2)n1)c1ccco1	22.5*	-4.9	0.3	-16.0	-7.1
O=C(C[C@@H]1CC[C@H]2[C@@H](COC[C@@H](O)CN2C(=O)c2ccccc2F)O1)N1CCOCC1	.	.	.	.	12.7
C=C1C(=O)O[C@@H]2[C@H]1[C@@H](OC(=O)/C(C)=C/C)C/C(C)=C\C(=O)/C=C(\C)[C@@H]2O	-18.2	97.1*	1.6	2.3	48.2
CCN(CC)CCOc1ccc2c(c1)C(=NO)c1cc(OCCN(CC)CC)ccc1-2	55.8*	-3.2	0.6	-24.9	7.9
O=C(O)C1Cc2c([nH]c3ccccc23)C(c2ccc3c(c2)OCO3)N1 (stereo unspecified)	-0.2	-6.1	-0.6	34.4	45.7*
COc1ccc2cc3c(N)nn(C(=O)Cc4ccc(Cl)cc4)c3nc2c1	-0.3	-8.8	-0.4	35.3	.
Cc1ccc(/C=C2\SC(=S)N(CCC(=O)NNC(=O)c3cccc(O)c3)C2=O)cc1	?	-0.8	-0.3	-19.0	3.6
SMILES	dFosB activator	Vif inh	Bfl-1 A1 inh	Neddylation inh	GSIS activator
C[C@@H]1CN([C@H](C)CO)S(=O)(=O)c2ccc(C#CCN(C)C)cc2O[C@@H]1CN(C)C(=O)C1CC1	.	.	.	.	10.1
CN(C)CCCNc1cc(C(C)(C)C)nc2c(-c3ccc(Cl)cc3)cnn12	-18.7	2.8	1.1	.	411.2*
CNC(=O)c1c(NC(=O)c2cccc(C)c2)sc2c1CCC2	-21.4	-12.0	-0.3	49.1*	4.6
CCOc1ccc(CC(=O)Nc2sc(Cc3ccccc3)c(C)c2C(N)=O)cc1OCC	-13.1	57.8*	-1.7	-71.7	.
Cn1c(/C=N/Nc2nc3ccccc3[nH]2)nc2ccccc21	-2.3	-6.5	-4.7	5.1	.
C[C@@H]1CN([C@H](C)CO)C(=O)CCCn2cc(nn2)CO[C@H]1CN(C)C(=O)c1ccccc1	.	69.7*	.	-2.9	0.5
CCOc1cc(NC(=O)c2ccco2)c(OCC)cc1NC(=O)c1cc(OC)c(OC)c(OC)c1	-8.8	?	-0.3	.	44.8*
COc1cc2c(cc1OC)/C(=C/C(=O)c1ccc(OC)c([N+](=O)[O-])c1)NCC2	-12.8	53.0*	0.2	2.6	51.1*
COc1ccc(/C=C2\CN(Cc3ccccc3)C/C(=C\c3ccc(OC)c(O)c3)C2=O)cc1O	-7.9	59.4*	1.4	2.6	-2.6
CCOC(=O)c1csc(-c2csc(CCNC(=O)c3ccccc3)n2)n1	.	50.8*	.	0.1	0.4
COc1ccc(C(=O)O/N=C(\N)c2ccc(OC)c(OC)c2)cc1	-10.2	0.3	-0.9	5.9	44.8*
COC(=O)C[C@H]1CC[C@H]2[C@H](COc3ccc(NC(=O)Nc4cccc(F)c4)cc3C(=O)N2C)O1	.	.	.	.	-3.0
COc1ccccc1-c1cnc2c(c1)C(=O)N([C@H](C)CO)C[C@H](C)[C@H](CN(C)CC1CC1)O2	.	.	.	.	-3.5
Cc1c(/C=N/Nc2nc3ccccc3[nH]2)c2ccccc2n1C	78.3*	-6.1	-0.6	9.3	.
C=CCNc1nc(Cl)nc(NCc2ccco2)n1	-2.6	9.0	0.9	2.6	0.0
C[C@H]1CN([C@@H](C)CO)C(=O)c2cc(NC(=O)Cc3cn(C)c4ccccc34)ccc2O[C@H]1CN(C)S(=O)(=O)c1cn(C)cn1	.	.	.	.	10.0
CCOC(=O)c1c(NC(=O)Cn2nc(C(F)(F)F)cc2C)sc(C)c1C	9.8	-14.2	1.2	-4.4	61.3*
C[C@H]1CN([C@@H](C)CO)C(=O)c2cc(NC(=O)Nc3ccc4c(c3)OCO4)ccc2O[C@H]1CN(C)Cc1ccc2c(c1)OCO2	.	.	.	.	3.4
CN1C2=C(C#N)C(c3ccccc3)(C(F)(F)F)NC(=O)N2c2ccccc21 (stereo unspecified)	-3.2	-2.7	0.4	33.7	9.2
CCN(CC)CCOc1ccc(Br)cc1	-11.0	6.3	-0.1	-0.1	20.2
CC(=O)Nc1cccc(-c2cc(NC(C)=O)c3ncc(-c4cccc(C(C)=O)c4)n3c2)c1	.	-3.8	.	-4.8	.
CN(C)CCNc1cnn(-c2ccccc2)c(=O)c1Cl	-0.8	1.4	0.7	2.9	-2.5
CC(C)CCn1c(N2CCCC2)nc2c1c(=O)[nH]c(=O)n2C	3.0	-3.7	0.3	-1.0	45.6*
CCCN(Cc1nnc(-c2ccccc2Cl)o1)C(=O)c1cc2ccccc2o1	-2.6	-1.4	0.9	-2.3	62.7*
